# Measurements as given in publication PMC11006913.
# Changes are numbered by the printed parent chain.
# Columns and labels:
# Assay in all cases: PBM; 200 nM protein, PBS
# Settings in all cases: dsDNA, one strand shown
# [1] = biological target: NKX2-5 (Homo sapiens, UniProt P52952 125-210, R139K)
# [2] = biological target: HOXA4 (Homo sapiens, UniProt Q00056 201-287, W262R)
# [3] = biological target: PRRX1 (Homo sapiens, UniProt P54821 80-166, F113S)
# [4] = biological target: HOXA4 (Homo sapiens, UniProt Q00056 201-287, R217L)
# Chain of HOXA4 (Homo sapiens, UniProt Q00056 201-287, R217L) (Q00056 201-287 R217L): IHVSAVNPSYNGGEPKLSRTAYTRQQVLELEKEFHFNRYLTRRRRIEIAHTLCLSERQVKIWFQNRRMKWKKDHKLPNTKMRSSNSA
# [5] = biological target: HOXA4 (Homo sapiens, UniProt Q00056 201-287)
# Chain of HOXA4 (Homo sapiens, UniProt Q00056 201-287) (Q00056 201-287): as the sequence (Q00056 201-287 R217L) above, with L17R counted along it
# [6] = biological target: HOXA4 (Homo sapiens, UniProt Q00056 201-287, W262F)
# Chain of HOXA4 (Homo sapiens, UniProt Q00056 201-287, W262F) (Q00056 201-287 W262F): as the sequence (Q00056 201-287 R217L) above, with L17R, W62F counted along it
# [7] = biological target: PRRX1 (Homo sapiens, UniProt P54821 80-166)
# Chain of PRRX1 (Homo sapiens, UniProt P54821 80-166) (P54821 80-166): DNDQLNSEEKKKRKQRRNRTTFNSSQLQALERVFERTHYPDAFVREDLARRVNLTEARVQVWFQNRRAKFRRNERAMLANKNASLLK
# [8] = biological target: NKX2-5 (Homo sapiens, UniProt P52952 125-210)
# Chain of NKX2-5 (Homo sapiens, UniProt P52952 125-210) (P52952 125-210): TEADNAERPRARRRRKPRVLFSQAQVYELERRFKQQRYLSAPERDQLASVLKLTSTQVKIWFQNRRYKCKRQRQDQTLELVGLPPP
# [9] = biological target: T1, SIX6 (Homo sapiens, UniProt O95475 114-200, L167I)
# T1 sequence: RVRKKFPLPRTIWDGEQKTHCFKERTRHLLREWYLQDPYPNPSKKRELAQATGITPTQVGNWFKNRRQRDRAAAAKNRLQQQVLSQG
# [10] = biological target: T2, SIX6 (Homo sapiens, UniProt O95475 114-200, L143V)
# T2 sequence: T1 sequence with L30V, I54L
# [11] = biological target: T3, SIX6 (Homo sapiens, UniProt O95475 114-200, H141N)
# T3 sequence: T1 sequence with H28N, I54L
# [12] = biological target: T4, SIX6 (Homo sapiens, UniProt O95475 114-200, T165P)
# T4 sequence: T1 sequence with T52P, I54L
# [13] = biological target: T5, SIX6 (Homo sapiens, UniProt O95475 114-200, L167M)
# T5 sequence: T1 sequence with I54M
# [14] = biological target: T6, SIX6 (Homo sapiens, UniProt O95475 114-200, L143M)
# T6 sequence: T1 sequence with L30M, I54L
# [15] = biological target: T7, SIX6 (Homo sapiens, UniProt O95475 114-200, L143I)
# T7 sequence: T1 sequence with L30I, I54L
# [16] = biological target: T8, SIX6 (Homo sapiens, UniProt O95475 114-200, T165G)
# T8 sequence: T1 sequence with T52G, I54L
# [17] = biological target: T9, SIX6 (Homo sapiens, UniProt O95475 114-200, T139Q)
# T9 sequence: T1 sequence with T26Q, I54L
# [18] = biological target: T10, SIX6 (Homo sapiens, UniProt O95475 114-200, T165A)
# T10 sequence: T1 sequence with T52A, I54L
# [19] = biological target: T11, SIX6 (Homo sapiens, UniProt O95475 114-200, L167V)
# T11 sequence: T1 sequence with I54V
# [20] = biological target: T12, SIX6 (Homo sapiens, UniProt O95475 114-200)
# T12 sequence: T1 sequence with I54L
# [21] = biological target: T13, SIX6 (Homo sapiens, UniProt O95475 114-200, T165I)
# T13 sequence: T1 sequence with T52I, I54L
# [22] = biological target: HOXA2 (Homo sapiens, UniProt O43364 129-215, R185T)
# Chain of HOXA2 (Homo sapiens, UniProt O43364 129-215, R185T) (O43364 129-215 R185T): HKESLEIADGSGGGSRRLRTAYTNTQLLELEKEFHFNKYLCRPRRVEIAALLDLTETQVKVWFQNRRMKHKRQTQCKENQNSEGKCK
# [23] = biological target: HOXA2 (Homo sapiens, UniProt O43364 129-215, R185K)
# Chain of HOXA2 (Homo sapiens, UniProt O43364 129-215, R185K) (O43364 129-215 R185K): as the sequence (O43364 129-215 R185T) above, with T57K counted along it
# [24] = biological target: HOXA2 (Homo sapiens, UniProt O43364 129-215, Y150S)
# Chain of HOXA2 (Homo sapiens, UniProt O43364 129-215, Y150S) (O43364 129-215 Y150S): as the sequence (O43364 129-215 R185T) above, with Y22S, T57R counted along it
# [25] = biological target: HOXA2 (Homo sapiens, UniProt O43364 129-215)
# Chain of HOXA2 (Homo sapiens, UniProt O43364 129-215) (O43364 129-215): as the sequence (O43364 129-215 R185T) above, with T57R counted along it
# [26] = biological target: T14, NKX2-4 (Homo sapiens, UniProt Q9H2Z4 175-261, T231S)
# T14 sequence: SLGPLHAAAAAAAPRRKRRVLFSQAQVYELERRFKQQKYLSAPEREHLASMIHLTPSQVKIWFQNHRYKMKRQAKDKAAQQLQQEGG
# [27] = biological target: T15, NKX2-6 (Homo sapiens, UniProt A6NCS4 118-204, R150C)
# T15 sequence: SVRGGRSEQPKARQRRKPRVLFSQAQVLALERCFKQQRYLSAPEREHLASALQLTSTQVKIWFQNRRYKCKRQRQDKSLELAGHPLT
# [28] = biological target: T16, NKX2-6 (Homo sapiens, UniProt A6NCS4 118-204)
# T16 sequence: T15 sequence with C33R
# [29] = biological target: T17, NKX2-6 (Homo sapiens, UniProt A6NCS4 118-204, F151L)
# T17 sequence: T15 sequence with C33R, F34L
# [30] = biological target: NKX3-2 (Homo sapiens, UniProt P78367 192-278, P234S)
# Chain of NKX3-2 (Homo sapiens, UniProt P78367 192-278, P234S) (P78367 192-278 P234S): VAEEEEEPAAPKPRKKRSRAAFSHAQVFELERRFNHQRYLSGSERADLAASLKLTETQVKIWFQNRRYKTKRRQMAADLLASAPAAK
# [31] = biological target: NKX3-2 (Homo sapiens, UniProt P78367 192-278)
# Chain of NKX3-2 (Homo sapiens, UniProt P78367 192-278) (P78367 192-278): as the sequence (P78367 192-278 P234S) above, with S43P counted along it
# [32] = biological target: HOXC10 (Homo sapiens, UniProt Q9NYD6 254-340)
# Chain of HOXC10 (Homo sapiens, UniProt Q9NYD6 254-340) (Q9NYD6 254-340): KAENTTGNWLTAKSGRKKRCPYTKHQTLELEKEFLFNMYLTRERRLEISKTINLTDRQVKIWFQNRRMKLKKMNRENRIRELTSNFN
# [33] = biological target: HOXD13 (Homo sapiens, UniProt P35453 263-343, T313R)
# Chain of HOXD13 (Homo sapiens, UniProt P35453 263-343, T313R) (P35453 263-343 T313R): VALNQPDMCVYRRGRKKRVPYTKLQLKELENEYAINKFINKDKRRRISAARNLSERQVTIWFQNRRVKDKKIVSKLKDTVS
# [34] = biological target: HOXD13 (Homo sapiens, UniProt P35453 263-343)
# Chain of HOXD13 (Homo sapiens, UniProt P35453 263-343) (P35453 263-343): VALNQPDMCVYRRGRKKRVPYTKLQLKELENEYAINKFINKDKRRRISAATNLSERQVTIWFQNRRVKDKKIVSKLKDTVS
# [35] = biological target: HOXC10 (Homo sapiens, UniProt Q9NYD6 254-340, K271E)
# Chain of HOXC10 (Homo sapiens, UniProt Q9NYD6 254-340, K271E) (Q9NYD6 254-340 K271E): as the sequence (Q9NYD6 254-340) above, with K18E counted along it
# [36] = biological target: HOXD13 (Homo sapiens, UniProt P35453 263-343, T313A)
# Chain of HOXD13 (Homo sapiens, UniProt P35453 263-343, T313A) (P35453 263-343 T313A): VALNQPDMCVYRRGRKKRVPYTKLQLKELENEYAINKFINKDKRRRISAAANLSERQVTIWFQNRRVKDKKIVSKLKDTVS
# [37] = biological target: ALX1 (Homo sapiens, UniProt Q15699 118-204, L144V)
# Chain of ALX1 (Homo sapiens, UniProt Q15699 118-204, L144V) (Q15699 118-204 L144V): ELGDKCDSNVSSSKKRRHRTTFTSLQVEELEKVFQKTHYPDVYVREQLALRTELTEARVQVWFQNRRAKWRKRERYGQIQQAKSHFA
# [38] = biological target: T18, NKX2-4 (Homo sapiens, UniProt Q9H2Z4 175-261, R246Q)
# T18 sequence: T14 sequence with S57T, R72Q
# [39] = biological target: ALX1 (Homo sapiens, UniProt Q15699 118-204)
# Chain of ALX1 (Homo sapiens, UniProt Q15699 118-204) (Q15699 118-204): as the sequence (Q15699 118-204 L144V) above, with V27L counted along it
# Chain of NKX2-5 (Homo sapiens, UniProt P52952 125-210, R139K) (P52952 125-210 R139K): as the sequence (P52952 125-210) above, with R15K counted along it
# Chain of HOXA4 (Homo sapiens, UniProt Q00056 201-287, W262R) (Q00056 201-287 W262R): as the sequence (Q00056 201-287 R217L) above, with L17R, W62R counted along it
# Chain of PRRX1 (Homo sapiens, UniProt P54821 80-166, F113S) (P54821 80-166 F113S): as the sequence (P54821 80-166) above, with F34S counted along it
sequence,measurement,setting,value
GGCAGGAC,binding signal,[1],"8.66 upbm affinity estimate (log intensity, higher = more binding, comparable within an allelic series)"
same,binding signal,[2],"9.94 upbm affinity estimate (log intensity, higher = more binding, comparable within an allelic series)"
same,binding signal,[3],"9.23 upbm affinity estimate (log intensity, higher = more binding, comparable within an allelic series)"
same,binding signal,[4],"9.72 upbm affinity estimate (log intensity, higher = more binding, comparable within an allelic series)"
same,binding signal,[5],"9.8 upbm affinity estimate (log intensity, higher = more binding, comparable within an allelic series)"
same,binding signal,[6],"9.93 upbm affinity estimate (log intensity, higher = more binding, comparable within an allelic series)"
same,binding signal,[7],"8.98 upbm affinity estimate (log intensity, higher = more binding, comparable within an allelic series)"
same,binding signal,[8],"8.83 upbm affinity estimate (log intensity, higher = more binding, comparable within an allelic series)"
GCGGCCCA,binding signal,[1],"8.95 upbm affinity estimate (log intensity, higher = more binding, comparable within an allelic series)"
same,binding signal,[9],"8.92 upbm affinity estimate (log intensity, higher = more binding, comparable within an allelic series)"
same,binding signal,[10],"8.97 upbm affinity estimate (log intensity, higher = more binding, comparable within an allelic series)"
same,binding signal,[11],"8.91 upbm affinity estimate (log intensity, higher = more binding, comparable within an allelic series)"
same,binding signal,[12],"9.19 upbm affinity estimate (log intensity, higher = more binding, comparable within an allelic series)"
same,binding signal,[13],"8.93 upbm affinity estimate (log intensity, higher = more binding, comparable within an allelic series)"
same,binding signal,[14],"8.95 upbm affinity estimate (log intensity, higher = more binding, comparable within an allelic series)"
same,binding signal,[15],"8.94 upbm affinity estimate (log intensity, higher = more binding, comparable within an allelic series)"
same,binding signal,[16],"8.87 upbm affinity estimate (log intensity, higher = more binding, comparable within an allelic series)"
same,binding signal,[17],"8.74 upbm affinity estimate (log intensity, higher = more binding, comparable within an allelic series)"
same,binding signal,[18],"8.92 upbm affinity estimate (log intensity, higher = more binding, comparable within an allelic series)"
same,binding signal,[19],"8.8 upbm affinity estimate (log intensity, higher = more binding, comparable within an allelic series)"
same,binding signal,[20],"8.92 upbm affinity estimate (log intensity, higher = more binding, comparable within an allelic series)"
same,binding signal,[21],"8.91 upbm affinity estimate (log intensity, higher = more binding, comparable within an allelic series)"
same,binding signal,[8],"8.97 upbm affinity estimate (log intensity, higher = more binding, comparable within an allelic series)"
CCCTCCGG,binding signal,[1],"8.58 upbm affinity estimate (log intensity, higher = more binding, comparable within an allelic series)"
same,binding signal,[9],"9.04 upbm affinity estimate (log intensity, higher = more binding, comparable within an allelic series)"
same,binding signal,[10],"8.92 upbm affinity estimate (log intensity, higher = more binding, comparable within an allelic series)"
same,binding signal,[11],"9.12 upbm affinity estimate (log intensity, higher = more binding, comparable within an allelic series)"
same,binding signal,[12],"8.9 upbm affinity estimate (log intensity, higher = more binding, comparable within an allelic series)"
same,binding signal,[13],"9.06 upbm affinity estimate (log intensity, higher = more binding, comparable within an allelic series)"
same,binding signal,[14],"8.95 upbm affinity estimate (log intensity, higher = more binding, comparable within an allelic series)"
same,binding signal,[15],"8.91 upbm affinity estimate (log intensity, higher = more binding, comparable within an allelic series)"
same,binding signal,[16],"9.05 upbm affinity estimate (log intensity, higher = more binding, comparable within an allelic series)"
same,binding signal,[22],"7.03 upbm affinity estimate (log intensity, higher = more binding, comparable within an allelic series)"
same,binding signal,[17],"9.08 upbm affinity estimate (log intensity, higher = more binding, comparable within an allelic series)"
same,binding signal,[18],"9.09 upbm affinity estimate (log intensity, higher = more binding, comparable within an allelic series)"
same,binding signal,[23],"10.1 upbm affinity estimate (log intensity, higher = more binding, comparable within an allelic series)"
same,binding signal,[19],"9.06 upbm affinity estimate (log intensity, higher = more binding, comparable within an allelic series)"
same,binding signal,[20],"9.06 upbm affinity estimate (log intensity, higher = more binding, comparable within an allelic series)"
same,binding signal,[21],"9.01 upbm affinity estimate (log intensity, higher = more binding, comparable within an allelic series)"
same,binding signal,[24],"10.3 upbm affinity estimate (log intensity, higher = more binding, comparable within an allelic series)"
same,binding signal,[25],"6.99 upbm affinity estimate (log intensity, higher = more binding, comparable within an allelic series)"
same,binding signal,[8],"8.53 upbm affinity estimate (log intensity, higher = more binding, comparable within an allelic series)"
TAAGTACA,binding signal,[1],"12.4 upbm affinity estimate (log intensity, higher = more binding, comparable within an allelic series)"
same,binding signal,[26],"12.8 upbm affinity estimate (log intensity, higher = more binding, comparable within an allelic series)"
same,binding signal,[27],"11.9 upbm affinity estimate (log intensity, higher = more binding, comparable within an allelic series)"
same,binding signal,[28],"13.3 upbm affinity estimate (log intensity, higher = more binding, comparable within an allelic series)"
same,binding signal,[29],"10.5 upbm affinity estimate (log intensity, higher = more binding, comparable within an allelic series)"
same,binding signal,[30],"12.6 upbm affinity estimate (log intensity, higher = more binding, comparable within an allelic series)"
same,binding signal,[8],"12.4 upbm affinity estimate (log intensity, higher = more binding, comparable within an allelic series)"
same,binding signal,[31],"12.6 upbm affinity estimate (log intensity, higher = more binding, comparable within an allelic series)"
CCCCCCGG,binding signal,[1],"8.2 upbm affinity estimate (log intensity, higher = more binding, comparable within an allelic series)"
same,binding signal,[32],"9.81 upbm affinity estimate (log intensity, higher = more binding, comparable within an allelic series)"
same,binding signal,[27],"8.56 upbm affinity estimate (log intensity, higher = more binding, comparable within an allelic series)"
same,binding signal,[33],"8.85 upbm affinity estimate (log intensity, higher = more binding, comparable within an allelic series)"
same,binding signal,[34],"8.78 upbm affinity estimate (log intensity, higher = more binding, comparable within an allelic series)"
same,binding signal,[35],"9.82 upbm affinity estimate (log intensity, higher = more binding, comparable within an allelic series)"
same,binding signal,[36],"8.98 upbm affinity estimate (log intensity, higher = more binding, comparable within an allelic series)"
same,binding signal,[8],"8.1 upbm affinity estimate (log intensity, higher = more binding, comparable within an allelic series)"
CGCACTTA,binding signal,[1],"12.6 upbm affinity estimate (log intensity, higher = more binding, comparable within an allelic series)"
same,binding signal,[27],"11.8 upbm affinity estimate (log intensity, higher = more binding, comparable within an allelic series)"
same,binding signal,[37],"8.31 upbm affinity estimate (log intensity, higher = more binding, comparable within an allelic series)"
same,binding signal,[28],"13.5 upbm affinity estimate (log intensity, higher = more binding, comparable within an allelic series)"
same,binding signal,[38],"12.9 upbm affinity estimate (log intensity, higher = more binding, comparable within an allelic series)"
same,binding signal,[29],"10.9 upbm affinity estimate (log intensity, higher = more binding, comparable within an allelic series)"
same,binding signal,[30],"12.6 upbm affinity estimate (log intensity, higher = more binding, comparable within an allelic series)"
same,binding signal,[39],"8.83 upbm affinity estimate (log intensity, higher = more binding, comparable within an allelic series)"
same,binding signal,[8],"12.5 upbm affinity estimate (log intensity, higher = more binding, comparable within an allelic series)"
same,binding signal,[31],"12.7 upbm affinity estimate (log intensity, higher = more binding, comparable within an allelic series)"
